About 14,000 (4.5%) of roughly 310,000 compounds showed an effect of 50% or more. Effects have a minus sign here. This excerpt belongs to a sample that is enriched for strong results.
biological target: human ether-à-go-go-related gene (hERG) potassium channel (human, UniProt Q12809); assay: primary screen, population patch clamp on CHO cells stably expressing hERG; higher = less effect of the substance
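Note: peak tail current of the secondary pulse compared with the same well before compound.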

human ether-à-go-go-related gene (hERG) potassium channel, sequence (Q12809 whole entry, looked up): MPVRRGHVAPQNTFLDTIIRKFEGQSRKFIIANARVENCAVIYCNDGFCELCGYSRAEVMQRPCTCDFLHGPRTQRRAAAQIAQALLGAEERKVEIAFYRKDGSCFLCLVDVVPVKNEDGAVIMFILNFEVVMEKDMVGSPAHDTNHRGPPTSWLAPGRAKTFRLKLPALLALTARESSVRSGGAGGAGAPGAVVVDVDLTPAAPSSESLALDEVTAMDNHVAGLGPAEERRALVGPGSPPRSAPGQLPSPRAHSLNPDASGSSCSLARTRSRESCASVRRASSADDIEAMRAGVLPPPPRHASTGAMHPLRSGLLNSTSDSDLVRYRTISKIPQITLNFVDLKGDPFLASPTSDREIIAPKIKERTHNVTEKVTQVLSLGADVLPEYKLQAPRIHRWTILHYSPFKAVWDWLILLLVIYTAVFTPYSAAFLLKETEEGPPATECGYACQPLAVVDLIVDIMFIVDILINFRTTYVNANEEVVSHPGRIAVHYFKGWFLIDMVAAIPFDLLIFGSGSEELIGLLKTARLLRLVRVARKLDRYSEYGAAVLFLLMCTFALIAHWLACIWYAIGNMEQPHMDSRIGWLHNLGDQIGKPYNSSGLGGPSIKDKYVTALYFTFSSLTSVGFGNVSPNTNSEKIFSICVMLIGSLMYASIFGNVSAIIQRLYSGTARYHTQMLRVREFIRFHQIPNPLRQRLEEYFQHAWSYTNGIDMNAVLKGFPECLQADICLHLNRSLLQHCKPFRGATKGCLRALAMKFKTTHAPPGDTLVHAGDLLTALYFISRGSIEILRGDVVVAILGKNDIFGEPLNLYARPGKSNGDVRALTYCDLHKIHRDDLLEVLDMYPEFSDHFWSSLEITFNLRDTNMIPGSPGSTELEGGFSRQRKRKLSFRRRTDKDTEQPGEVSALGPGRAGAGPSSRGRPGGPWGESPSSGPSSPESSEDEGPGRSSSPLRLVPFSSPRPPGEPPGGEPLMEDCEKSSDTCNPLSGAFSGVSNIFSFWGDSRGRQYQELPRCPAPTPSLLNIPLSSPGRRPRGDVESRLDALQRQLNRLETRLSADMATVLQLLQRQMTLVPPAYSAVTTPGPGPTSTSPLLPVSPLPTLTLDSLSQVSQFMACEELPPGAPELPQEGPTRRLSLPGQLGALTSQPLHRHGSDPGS

Structure (SMILES) | hERG current change (%, negative = inhibition) at 10uM
COCCCNC(=O)c1ccc2c(c1)ncn2-c1ccccc1OC | -1.73%
Cc1cc(C)c(NC(=O)C2CCCN2CCOC(=O)c2cccc([N+](=O)[O-])c2)c(C)c1.Cl (stereo not shown) | -63.2%
O=C(Nc1ccccc1)c1ccc(NCC2CCCO2)c([N+](=O)[O-])c1 (stereo not shown) | -2.42%
COC(=O)N/N=C/c1ccc(-c2cccc(Cl)c2)o1 | -3.5%
C/C(=N\Nc1cc(N2CCOCC2)nc(C)n1)c1cccc([N+](=O)[O-])c1 | -60.4%
Cc1ccc(CN2CCN(/N=C/c3cc(Br)cc(Br)c3O)CC2)cc1 | 5.09%
COc1ccc(CN2C[C@H](C)[C@@H](CC(=O)NCc3ccccc3)C2=O)cc1 | -10.7%
CCOc1cc(C(=O)Nc2ccc3c4c(cccc24)C(=O)N3CC)cc(OCC)c1OCC | -5.15%
COc1ccc(/C(N)=N/OC(=O)Cc2ccc(C)cc2)cc1 | 9.68%
CCOC(=O)C1CCN(C(=O)COC(=O)c2oc3ccc(OC)cc3c2C)CC1 | -55.6%
COc1ccc(C2=NOC(Cn3nc(C(=O)O)cc3-c3ccccc3)C2)cc1 (stereo not shown) | -10.3%
Nc1c(Cl)cc(C2=NCCn3c2c2ccc([N+](=O)[O-])cc2[n+]3[O-])cc1Cl | -54.8%
O=C(CN1CCN(C(=O)C2CCCO2)CC1)Nc1ccc(Cl)cc1 (stereo not shown) | -40.9%
COc1ccc(CC(=O)Nc2cc(Cl)ccc2N2CCCC2)cc1 | 15.7%
COCCOc1cc(NC(=O)c2cccc(OC)c2)c(Cl)cc1Cl | 6.22%
Cc1ccc(S(=O)(=O)c2cc3c(=O)n4ccccc4nc3n(CC3CCCO3)c2=N)cc1C (stereo not shown) | -50.8%
COC(=O)c1ccc(NC(=O)CCS(=O)(=O)c2ccc(Br)cc2)cc1 | 28.8%
O=C1NC(=O)/C(=C\c2ccc(OCc3cnc(Cl)s3)cc2)S1 | 19.9%
CCC(=O)Oc1ccc2c(c1)OC1(OC(C)=O)OC(C)CC1=C2C (stereo not shown) | -5.19%
CCOc1ccccc1N1CCN(C(=O)NCc2ccc(F)cc2)CC1 | -9.29%
Cn1c(-c2ccccc2)cc2ccccc21 | 9.39%
O=C(Nc1ccc(F)cc1)c1oc2ccccc2c1NC(=O)C1CCCC1 | -4.15%

Structure (SMILES) | hERG current change (%, negative = inhibition) at 10uM
CCn1cc(C(=O)NCC2CCCO2)c(=O)c2cc(S(=O)(=O)N3CCCCC3)ccc21 (stereo not shown) | -34%
COc1ccc(C2c3c(oc4ccc(Cl)cc4c3=O)C(=O)N2CCN2CCOCC2)cc1 (stereo not shown) | -81.2%
NC(=O)c1nn(-c2ccccc2)nc1NC(=O)CSc1nnnn1-c1ccc(Cl)cc1 | -53.7%
O=c1cccc2n1CC1CC2CN(c2ncnc3c2cnn3-c2ccccc2)C1 (stereo not shown) | -30%
Cc1ccc(S(=O)(=O)N2CCCCC2)cc1C(=O)c1nccn1C | -2.56%
Cc1cc(C)c(S(=O)(=O)c2cc(F)ccc2C)c(=O)[nH]1 | 18.1%
CC1(C)CC(=O)C=C(NNC(=O)C2CCCCC2)C1 | 8.47%
Cc1cc(Cl)c(S(=O)(=O)N(C)C)cc1OCC(N)=O | 10.5%
COc1ccc(OC)c(-n2nnnc2SCC(=O)Nc2nc(C)c(C)s2)c1 | -1.73%
CNC(=S)NNC(=O)Cc1ccc(O)cc1 | -3.23%
C=CCNC(=O)C1(c2ccccc2)CC1(Cl)Cl (stereo not shown) | -5.1%
O=C(NCCc1ccccc1)c1c(O)c2cccc3c2n(c1=O)CC3 | 1.79%
O=C(/C=C/c1ccco1)N1CCN(c2ccccc2)CC1 | -1.71%
COc1ccc(C(OCC(O)CN(C)C2CCCCC2)c2ccc(OC)cc2)cc1 (stereo not shown) | -69.8%
Cc1ccc(/C=C(\NC(=O)c2ccc(C)cc2)C(=O)NCCCn2ccnc2)cc1 | -84.9%
Fc1cccc(Cl)c1Cn1nnc(-c2ccc(N3CCOCC3)cc2)n1 | 8.99%
Cc1cc(C)n2nc(C(=O)OCC(=O)Nc3ccc4c(c3)OCO4)nc2n1 | -1.59%
N#Cc1ccc(Oc2ccc(/C=N/O)cn2)cc1 | -73.7%
Cc1ccc(C(=O)Nc2cc3c(oc2=O)CCCC3=O)cc1 | -2.47%
COc1cc2c(cc1OC)C(COc1ccc(F)cc1)NCC2 (stereo not shown) | -26.8%
O=C(CCN1CCN(c2ccc(Cl)cc2)CC1)Nc1nccs1 | -13.3%
Cl.O=C(Nc1nnc(CCN2CCCCC2)s1)c1ccccc1 | 4.58%

Structure (SMILES) | hERG current change (%, negative = inhibition) at 10uM
COc1ccc(C(=O)/C=C/c2cc(OC)c(O)c(OC)c2)c(F)c1 | -52.3%
Cc1cnc(NC(=O)CN2CCN(c3ccccc3F)CC2)s1.Cl | 12.2%
COc1ccccc1N1CCN(C(=O)Cn2ncc3c([nH]c4ccccc43)c2=O)CC1 | 4.74%
Cc1cc(C)cc(NC(=O)C2CCC(CNC(=O)[C@@H]3Cc4ccccc4CN3)CC2)c1 (stereo partly shown) | 0.322%
CN(Cc1ccc(N(C)C)cc1)C(=O)c1cc2ccccc2o1 | -18.5%
COc1ccccc1C1CCN(Cc2ccc3ccccc3c2)CC1 | -75%
CCCCn1c(N)c(N(CCOC)C(=O)COC(=O)c2cc(CC)c(C)s2)c(=O)[nH]c1=O | 22%
COC(=O)C(c1ccccc1)N1CCCCCC1.Cl (stereo not shown) | 10.8%
C=C1CCN([C@@H](CC(C)C)C(=O)N2CCOCC2)S(=O)(=O)c2ccccc21 | 13.3%
Cl.Cn1nnnc1SCCNCc1ccccc1OCc1ccc(F)cc1 | -29.6%
CCCC1(c2ccccc2)NC(=O)N(CC(=O)Nc2cc(C)on2)C1=O (stereo not shown) | 23.6%
COc1cc2[nH]c(=O)n(Cc3ccc(C(=O)NC4CCN(Cc5ccccc5)CC4)cc3)c(=O)c2cc1OC | 17.6%
Cc1ccc(S(=O)(=O)N2CCn3cccc3C2C)cc1 (stereo not shown) | -22.7%
CCC(=O)Nc1ccc(OCc2nc3ccccc3s2)cc1 | 21.1%
Cc1coc2cc3oc(=O)c(CC(=O)N4C[C@H]5C[C@@H](C4)c4cccc(=O)n4C5)c(C)c3cc12 | -41.5%
Cc1ccc(-n2nc3ccc(NC(=O)c4ccc5c(c4)OCO5)cc3n2)cc1 | 7.8%
COc1ccc(C(=O)Nn2c(SCC(=O)NCC3CCCO3)nc3ccccc3c2=O)cc1 (stereo not shown) | 2.75%
COc1cccc(C(=O)C2CCCN(Cc3cnn(C(C)C)c3)C2)c1 (stereo not shown) | -43.6%
COc1ccc(S(=O)(=O)N2CCC3(CC2)CC(=O)c2ccccc2O3)cc1 | -24.8%
Cc1cccn2c(=O)c3cc(C(=O)NCCN4CCOCC4)c(=N)n(Cc4cccnc4)c3nc12 | -18.4%
CCN(CC)CCCN(C(=O)c1cccs1)c1nc(-c2ccc(OC)cc2)cs1 | -83.3%
OCCC1CN(C2CCC2)CCN1Cc1ccc(F)c(F)c1 (stereo not shown) | 5.12%

Structure (SMILES) | hERG current change (%, negative = inhibition) at 10uM
CN1CCc2cc(Cl)c(O)cc2[C@@H](c2ccccc2)C1.Cl | -56%
COc1ccc(/C=C(/NC(=O)c2ccccc2)c2nc3ccccc3[nH]2)cc1OC | -12.5%
N#CC(C#N)=C1C=CC=CN1/C(=C\c1ccccc1Cl)C(=O)c1ccccc1 | 8.73%
OCC1(Cc2ccc(Cl)cc2)CCN(Cc2ccccc2F)CC1 | -69.2%
CC(C)CCN1CCN(Cc2cc(F)ccc2-n2cccn2)CC1CCO (stereo not shown) | -25.8%
O=C1C=C(/C=C/c2ccccc2)C[C@@H](c2ccc(F)cc2)C1 | -59.7%
CCOc1ccc(N2CC(O)(c3ccc(F)cc3)[N+]3=C2CCCC3)cc1.[Br-] (stereo not shown) | -71.6%
CCOc1ccc(CN(C)C(=O)CNC(=O)c2ccc(Br)o2)cc1OC | -2.55%
COc1ccc(C(=O)NCC(=O)NCC(=O)OCC(=O)c2ccc(C)cc2)cc1 | 4.23%
O=S(=O)(Cc1ccccc1)N1CCC(N2CCN(c3ccccc3)CC2)CC1 | -22.7%
COc1ccc(C2Nc3ccccc3C(=O)N2O)cc1CN1CCOCC1 (stereo not shown) | -2.72%
N#Cc1ccccc1NC(=O)CSc1nnc(-c2ccccc2)n1-c1ccccc1 | 2.09%
CC(NC(=O)c1cc(S(=O)(=O)N2CCCC2)ccc1Cl)c1ccccn1 (stereo not shown) | 18.1%
C=CCO/N=C/C1C(=O)CC(C)(C)CC1=O | 10.9%
CCOC(=O)N1CCN(C(=O)c2cn(C)c3ccc(S(=O)(=O)N(C)C4CCCCC4)cc3c2=O)CC1 | -29.4%
COc1cc(CN2CCN(Cc3ccc(C)cc3)CC2)c([N+](=O)[O-])cc1OC.O=C(O)C(=O)O | -77.2%
COc1ccccc1NS(=O)(=O)c1ccc(O)c(NC(=S)NCC2CCCO2)c1 (stereo not shown) | 7%
Cc1csc(NC(=O)CSc2nnc(-c3ccoc3C)n2Cc2ccco2)n1 | -82%
O=C(Nc1cccnc1)c1cccc(S(=O)(=O)N2CCc3ccccc32)c1 | 11%
N#CC(C#N)=NNc1ccc(S(=O)(=O)N2CCCC2)cc1 | -17.8%
O=C(COc1ccc(Br)cc1)N1CCN(Cc2c[nH]c3ccccc23)CC1.O=C(O)C(=O)O | -57.9%
C=C[C@@H]1C2=CCOC(=O)C2=CO[C@H]1O[C@@H]1O[C@H](CO)[C@@H](O)[C@H](O)[C@H]1O | 20.1%
